Screens (PubChem)
LEDGF integ inh – blockers of LEDGF/p75-dependent integrase strand transfer – biochemical, TR-FRET, high throughput, primary screen | TR-FRET IN-LEDGF/p75 DNA integration, Eu/Cy5 | inhibition, % at 3.7 µM | 0.64% of 370,000 active | HIV-1 integrase (with human LEDGF/p75);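 active = inhibition above the screen-wide mean plus 3 SD, cut at about 13% in these data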;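 also: signal is the Cy5 over europium emission ratio at 671 and 618 nm; 0% = plate median of compound wells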
MBD2 inh – inhibitors of MBD2 binding to methylated DNA, primary screen, biochemical, TR-FRET, DNA-binding domain, human. Methyl-CpG-binding domain protein 2 (Homo sapiens), Q9UBB5. MBD2 binding to methylated oligonucleotide. inhibition, % at 4.4 µM. 0.31% of 370,000 active. AID 686964, 2013; in the data active = inhibition above about 13%
Target sequence (Q9UBB5 whole entry, looked up, the tested form may be a part): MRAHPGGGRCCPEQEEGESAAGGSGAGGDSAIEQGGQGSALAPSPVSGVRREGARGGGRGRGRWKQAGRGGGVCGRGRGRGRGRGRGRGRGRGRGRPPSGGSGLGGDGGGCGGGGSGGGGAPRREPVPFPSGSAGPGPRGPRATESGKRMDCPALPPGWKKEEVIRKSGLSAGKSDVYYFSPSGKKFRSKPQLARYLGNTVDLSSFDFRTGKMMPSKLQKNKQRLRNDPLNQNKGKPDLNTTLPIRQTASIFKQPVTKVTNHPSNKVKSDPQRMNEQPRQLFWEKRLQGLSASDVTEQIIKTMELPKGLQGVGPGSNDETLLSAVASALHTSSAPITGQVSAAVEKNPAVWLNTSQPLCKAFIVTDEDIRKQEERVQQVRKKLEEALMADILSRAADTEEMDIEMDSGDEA
Neddyl block – inhibitors of cullin neddylation, primary screen, biochemical, TR-FRET, uHTS, NAE and Ubc12; calls only at 25 µM; 0.58% of 360,000 active; in the data active = inhibition above about 36%
UHRF1 MBD2 ctr – UHRF1 methylated DNA binding inhibitors, primary screen, counter-screen for MBD2 inhibitor project, biochemical, TR-FRET, human UHRF1, single concentration; inhibition, % at 4.4 µM; UHRF1 binding to methylated oligo; 0.75% of 370,000 active; in the data active = inhibition above about 21%;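 also: UHRF1 SRA domain binding a hemimethylated CpG hairpin DNA probe; 0% = median of test compound wells and 100% = reference inhibitor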
proKLK7 act – proKLK7 zymogen activators, primary screen, biochemical, fluorescence intensity | 0.9% of 370,000 active | activation, % at 7 µM | AID 652039, 2013 | purified proKLK7, EDANS-DABCYL substrate fluorescence; 100% is mature enzyme control, 0% vehicle;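 active = activation above the mean of all tested compounds plus 3 SD, computed per campaign excluding outliers beyond control limits, cut at about 13% in these data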
Rin1-Abl PPI inh – inhibitors of Rin1-Abl protein binding, primary screen, biochemical, TR-FRET; AID 588664, 2011; 0.4% of 360,000 active; inhibition, % at 7.35 µM; Tyrosine-protein kinase ABL1 (Homo sapiens) + Ras and Rab interactor 1 (Homo sapiens), …; in the data active = inhibition above about 5%, passing the limit was not always enough
* marks the source's active call; other numbers are inactive results; i = inactive; . = not tested or not shown; + = active, no number. Shown are actives, neighbours in structure and some others; about 3.1% of the full set was active somewhere.

SMILES | LEDGF integ inh | MBD2 inh | Neddyl block | UHRF1 MBD2 ctr | proKLK7 act | Rin1-Abl PPI inh
Cn1nc(C(F)(F)F)c(-c2cccc(C(F)(F)F)c2)c1NC(=O)c1nccnc1C(=O)O | 1 | -1 | i | -1 | 0 | 1
CCOc1ccccc1/C=C(/NC(=O)c1ccccc1)C(=O)NC(C)c1ccccc1 (stereo not drawn) | -1 | 1 | i | 0 | 0 | 1
COC(=O)C[C@H]1CC[C@@H](NC(=O)Nc2ccc(C(F)(F)F)cc2)[C@@H](CO)O1 | 0 | 10 | i | 3 | -1 | .
O=c1c2ccccc2nc2n1C(CSCc1ccc(Cl)cc1Cl)CS2 (stereo not drawn) | 2 | 8 | i | 22* | 0 | 1
O=c1cc(CO)oc(CN2CCN(Cc3ccccc3)CC2)c1O | 4 | -7 | i | 0 | 1 | 5
COc1ccc(S(=O)(=O)N2CCOCC2)cc1NC(=O)CN(C)Cc1c(F)cccc1Cl | 3 | 4 | i | 24* | 1 | -7
CCCCNC(=O)NCCN1CCOCC1 | -4 | 5 | i | 35* | 0 | 3
CCOC(=O)c1cnc2c(C(=O)OCC)cnn2c1N | 6 | -5 | i | 2 | -1 | -2
COc1ccc(/C=C/C(=O)OCC(=O)Nc2cc3oc4ccccc4c3cc2OC)cc1 | 2 | 1 | . | -2 | 0 | .
O=C(CSc1nnnn1C1CCCCC1)Nc1ccc2c(c1)OCO2 | 3 | 5 | i | 21* | 1 | 3
CCOCCCn1c(=N)c(C(=O)NCc2ccc3c(c2)OCO3)cc2c(=O)n3cccc(C)c3nc21 | . | . | i | . | . | -7
CCCN(C)C1CN(Cc2cn(Cc3cc(C)cc(C)c3)nn2)S(=O)(=O)C1 (stereo not drawn) | -2 | 7 | i | 22* | 0 | .
COc1cccc(Oc2ccc(OC)cc2C(=O)O)c1 | 1 | 6 | i | 26* | 0 | 1
CCOC(=O)C1CCN(c2cc3c(cc2NC(=O)c2ccccc2Cl)n(C)c(=O)n3C)CC1 | -1 | -3 | . | -2 | 6 | 0
CCOC(=O)c1[nH]c2ccc(C)cc2c1N | 4 | 0 | i | -1 | -4 | 1
COCC(COCCCNC(=O)Nc1ccc(Br)cc1)OC (stereo not drawn) | 2 | -1 | i | 11 | 0 | 0
O=C(O)C1CCCN1C(=O)C1CCN(S(=O)(=O)c2cccc(C(F)(F)F)c2)CC1 (stereo not drawn) | 1 | -4 | i | -2 | 0 | -2
COC(=O)C1=C(C)N(C)C(C)=C(C(=O)OC)C1c1ccc(Cl)cc1 | -1 | -5 | i | -2 | 0 | -1
CCCCNC(=O)C[C@@H]1C[C@@]2(C(=O)OCC)CCC=C2N(Cc2ccc3c(c2)OCO3)C1=O | -2 | 7 | i | 21* | 0 | .
O=C(c1ccco1)N1N=C(c2cccs2)CC1c1ccccc1O (stereo not drawn) | 0 | 1 | + | -5 | -6 | -4
CCCOC(=O)c1c(NC(=O)C2CCCO2)sc(C(=O)OC)c1C (stereo not drawn) | 2 | 2 | i | 25* | 0 | 1
CCc1ccccc1N(C(=O)c1snc(C(N)=O)c1N)C(C(=O)NCC1CCCO1)c1ccc(OC)c(OC)c1 (stereo not drawn) | -5 | 4 | . | 0 | 11 | 3
CC1c2cccn2CCN1S(=O)(=O)c1ccc(F)cc1 (stereo not drawn) | 2 | 6 | i | 30* | 0 | -2
CCCNC(=O)C1(C)CCCN(C(=O)c2ccc(F)c(Cl)c2)C1 (stereo not drawn) | 2 | -2 | i | -1 | 0 | 0
COc1ccccc1NC(=O)COC(=O)c1cc([N+](=O)[O-])ccc1N1CCCC1 | 0 | -2 | i | 35* | 0 | -4
SMILES | LEDGF integ inh | MBD2 inh | Neddyl block | UHRF1 MBD2 ctr | proKLK7 act | Rin1-Abl PPI inh
COc1ccccc1NS(=O)(=O)c1cccc(NC(=O)Nc2ccc(Cl)cc2)c1 | 5 | 4 | i | 26* | 0 | 0
CCOC(=O)[C@H]1[C@H]2COc3ccccc3[C@@H]2N2C(=O)c3ccc(C)cc3NC(=O)[C@@]12C | -2 | -3 | i | -2 | 0 | 7
CN1CCC(N[C@@H](Cc2ccccc2)C(=O)NCC(c2ccccc2)c2ccccc2)(C(=O)NC2CCCCC2)CC1 | 9 | -5 | . | 1 | . | .
CN(Cc1ccc(F)cc1)C(=O)c1cccc(S(=O)(=O)NCc2ccccc2)c1 | -1 | -2 | i | 1 | 0 | 2
O=S(=O)(N/N=C/c1ccc2c(c1)OCO2)c1ccc(Br)cc1 | 0 | -1 | i | -2 | 0 | -1
Cc1cc(NC(=O)C2CC(=O)N(c3ccccc3Cl)C2)no1 (stereo not drawn) | 0 | 4 | i | -1 | 0 | 1
COC(=O)CSc1nnc(-c2ccoc2C)n1-c1ccc(C)cc1 | 2 | 13 | i | 22* | -1 | 2
COC(=O)C1CN(Cc2cn(Cc3ccccc3)nn2)CCS(=O)(=O)N1Cc1ccccc1 (stereo not drawn) | -1 | 6 | . | 28* | 0 | .
CCOc1ccc(NC(=O)CN(C)C(=O)c2ccccc2Cc2ccccc2)cc1OCC | 3 | 5 | i | 21* | 0 | 4
CCn1cc(CCC(=O)NCc2ccccc2OC)c2ccccc21 | 7 | 4 | i | 22* | 0 | 3
C#CCN(C[C@H]1[C@H](OC(=O)Nc2c(C)noc2C)[C@H](OC(=O)Nc2c(C)noc2C)CN(C(=O)OC(C)C)N1C(=O)OC(C)C)S(=O)(=O)c1ccc(C)cc1 | 0 | -5 | . | -1 | 0 | .
COc1ccc(NC(=O)c2cc(-c3ccncc3)nc3ccc(Br)cc23)cc1OC | -5 | 4 | i | 2 | -10 | 8.8*
COCCNC(=O)CSc1nc(-c2ccccc2)cs1 | 0 | -6 | i | 1 | 0 | 7
O=C(C[C@H]1C(=O)N(C2CCCCC2)C[C@@H]1c1ccccc1)Nc1ccc(Br)cc1 | 10 | 12 | i | 22* | -1 | 1
C/C(=N\NC(=O)c1cc2ccccc2cc1O)c1ccc(C)o1 | 3 | 2 | + | 0 | 0 | -3
COc1ccc(NC(=O)CN(C)C(=O)c2cc(-c3ccco3)nc3ccccc23)cc1 | 11 | 12 | i | 29* | -12 | 1
CC1Cc2ccccc2N1C(=O)COC(=O)c1ccc([N+](=O)[O-])o1 (stereo not drawn) | 4 | -6 | i | -5 | 0 | -4
Cc1cnc(C(=O)OCC(=O)N2C(C)CCCC2C)cn1 (stereo not drawn) | -3 | -1 | i | 24* | 1 | -2
O=S1(=O)CCOCCCN1Cc1ccccc1F | 1 | -3 | i | 41* | 0 | 3
Cc1ccc(-c2ccc3nnc(SCC(=O)NCC4CCCO4)n3n2)cc1 (stereo not drawn) | -7 | -1 | i | -1 | 1 | -1
O=C(CCCN1CCC(C(O)c2ccc(F)cc2)CC1)c1ccc(F)cc1 (stereo not drawn) | 2 | -4 | i | 1 | 0 | 1
O=C(NCCCc1ccncc1)C1CCC(=O)N(CCc2cccc(F)c2)C1 (stereo not drawn) | -4 | 2 | i | 4 | 0 | 1
